Source: PubChem BioAssay (NCATS)
Inconclusive results are not listed. Activity calls are given as the source filed them. Calls follow the shape of the dose curve; as a rule, active = well fitted inhibition curve with a large enough effect; inconclusive = small, poorly fitted or top-dose-only effect; inactive = flat fitted curve, though single readings scatter.

Columns and labels:
Experiment in all cases: qHTS profiling for inhibitors of Plasmodium falciparum proliferation (AID 504749); also: nearly all actives have a fitted effect of over 60% in size
CP217 = settings: P. falciparum in erythrocytes, SYBR Green DNA, 72 h; series mostly up to 12.8 µM
In short: (§1)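 P. falciparum-infected erythrocytes (0.3% parasitemia, 2.5% hematocrit) incubated with compound 72 h at 37 C, 5% CO2. Parasite DNA detected by SYBR Green after lysis, overnight at room temperature; normalised to 0.29 uM artemisinin and DMSO.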

CP237 = settings: P. falciparum in erythrocytes, SYBR Green DNA, 72 h; series mostly up to 12.8 µM
In short: as §1

CP238 = settings: P. falciparum in erythrocytes, SYBR Green DNA, 72 h; series mostly up to 12.8 µM
In short: as §1

CP247 = settings: P. falciparum in erythrocytes, SYBR Green DNA, 72 h; series mostly up to 12.8 µM
In short: as §1

CP250 = settings: P. falciparum in erythrocytes, SYBR Green DNA, 72 h; series mostly up to 12.8 µM
In short: as §1

CP252 = settings: P. falciparum in erythrocytes, SYBR Green DNA, 72 h; series mostly up to 12.8 µM
In short: as §1

CP256 = settings: P. falciparum in erythrocytes, SYBR Green DNA, 72 h; series mostly up to 12.8 µM
In short: as §1

CP260 = settings: P. falciparum in erythrocytes, SYBR Green DNA, 72 h; series mostly up to 12.8 µM
In short: as §1

CP262 = settings: P. falciparum in erythrocytes, SYBR Green DNA, 72 h; series mostly up to 12.8 µM
In short: as §1

CP265 = settings: P. falciparum in erythrocytes, SYBR Green DNA, 72 h; series mostly up to 12.8 µM
In short: as §1

CP266 = settings: P. falciparum in erythrocytes, SYBR Green DNA, 72 h; series mostly up to 28.7 µM
In short: as §1

CP268 = settings: P. falciparum in erythrocytes, SYBR Green DNA, 72 h; series mostly up to 12.8 µM
In short: as §1

CP269 = settings: P. falciparum in erythrocytes, SYBR Green DNA, 72 h; series mostly up to 12.8 µM
In short: as §1

CP286 = settings: P. falciparum in erythrocytes, SYBR Green DNA, 72 h; series mostly up to 12.8 µM
In short: as §1

CP291 = settings: P. falciparum in erythrocytes, SYBR Green DNA, 72 h; series mostly up to 12.8 µM
In short: as §1

CP297 = settings: P. falciparum in erythrocytes, SYBR Green DNA, 72 h; series mostly up to 12.8 µM
In short: as §1

CP305 = settings: P. falciparum in erythrocytes, SYBR Green DNA, 72 h; series mostly up to 12.8 µM
In short: as §1

CP315 = settings: P. falciparum in erythrocytes, SYBR Green DNA, 72 h; series mostly up to 12.8 µM
In short: as §1

CP325 = settings: P. falciparum in erythrocytes, SYBR Green DNA, 72 h; series mostly up to 12.8 µM
In short: as §1

CP329 = settings: P. falciparum in erythrocytes, SYBR Green DNA, 72 h; series mostly up to 12.8 µM
In short: as §1

CP335 = settings: P. falciparum in erythrocytes, SYBR Green DNA, 72 h; series mostly up to 12.8 µM
In short: as §1

DFO2036 = settings: P. falciparum in erythrocytes, SYBR Green DNA, 72 h; series mostly up to 12.8 µM
In short: as §1

DIV14 = settings: P. falciparum in erythrocytes, SYBR Green DNA, 72 h; series mostly up to 12.8 µM
In short: as §1

DIV17 = settings: P. falciparum in erythrocytes, SYBR Green DNA, 72 h; series mostly up to 12.8 µM
In short: as §1

DIV30 = settings: P. falciparum in erythrocytes, SYBR Green DNA, 72 h; series mostly up to 12.8 µM
In short: as §1

Dd2 = settings: P. falciparum in erythrocytes, SYBR Green DNA, 72 h; series mostly up to 12.8 µM
In short: as §1

ECU = settings: P. falciparum in erythrocytes, SYBR Green DNA, 72 h; series mostly up to 12.8 µM
In short: as §1

FAB9 = settings: P. falciparum in erythrocytes, SYBR Green DNA, 72 h; series mostly up to 12.8 µM
In short: as §1

GB4 = settings: P. falciparum in erythrocytes, SYBR Green DNA, 72 h; series mostly up to 12.8 µM
In short: as §1

HB3 = settings: P. falciparum in erythrocytes, SYBR Green DNA, 72 h; series mostly up to 12.8 µM
In short: as §1

ICS = settings: P. falciparum in erythrocytes, SYBR Green DNA, 72 h; series mostly up to 12.8 µM
In short: as §1

JCK = settings: P. falciparum in erythrocytes, SYBR Green DNA, 72 h; series mostly up to 12.8 µM
In short: as §1

N140 = settings: P. falciparum in erythrocytes, SYBR Green DNA, 72 h; series mostly up to 12.8 µM
In short: as §1

P93_24 = settings: P. falciparum in erythrocytes, SYBR Green DNA, 72 h; series mostly up to 12.8 µM
In short: as §1

P94_40 = settings: P. falciparum in erythrocytes, SYBR Green DNA, 72 h; series mostly up to 12.8 µM
In short: as §1

PAD = settings: P. falciparum in erythrocytes, SYBR Green DNA, 72 h; series mostly up to 12.8 µM
In short: as §1

PC15 = settings: P. falciparum in erythrocytes, SYBR Green DNA, 72 h; series mostly up to 12.8 µM
In short: as §1

PC26 = settings: P. falciparum in erythrocytes, SYBR Green DNA, 72 h; series mostly up to 12.8 µM
In short: as §1

PC49 = settings: P. falciparum in erythrocytes, SYBR Green DNA, 72 h; series mostly up to 12.8 µM
In short: as §1

SC27B = settings: P. falciparum in erythrocytes, SYBR Green DNA, 72 h; series mostly up to 12.8 µM
In short: as §1

TAB109 = settings: P. falciparum in erythrocytes, SYBR Green DNA, 72 h; series mostly up to 12.8 µM
In short: as §1

TAB113 = settings: P. falciparum in erythrocytes, SYBR Green DNA, 72 h; series mostly up to 12.8 µM
In short: as §1

TAB165 = settings: P. falciparum in erythrocytes, SYBR Green DNA, 72 h; series mostly up to 12.8 µM
In short: as §1

W2 = settings: P. falciparum in erythrocytes, SYBR Green DNA, 72 h; series mostly up to 12.8 µM
In short: as §1

Measured: Potency

CC(=O)OCC1=C(C(=O)O)N2C(=O)[C@@H](NC(=O)CSc3ccncc3)[C@@H]2SC1
inactive: all assays above
